# Luciferase inh: inhibitors of firefly (Photinus pyralis) luciferase. purified P. pyralis luciferase, luminescence, biochemical. P08659. Potency, µM (top dose mostly 115 µM), most hits filed as inhibitors. hit rate 2.5% among 76,000; further: nearly all actives have a fitted effect of over 65% in size
#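 Inhibitors were tested against purified firefly luciferase in a biochemical, low-substrate format (both substrates at 10uM) and luminescence measured with a CCD imager.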
# 3T3 cytotox: NIH 3T3 cell cytotoxicity; Potency, µM (series often up to 96.7 µM), for inactives: top-dose activity change, negative = cytotoxicity, hits mostly inhibitors; hit rate 4.3% among 94,000; NIH 3T3 viability, CellTiter-Glo ATP luminescence, 48-72 h; further: nearly all actives have a fitted effect of over 55% in size
#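 Cytotoxicity was measured by CellTiter-Glo ATP luminescence after 48 or 72 h compound exposure at 37 °C. Mouse NIH 3T3 fibroblasts were seeded at 400 cells/well and dosed by 23 nL pin transfer.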
# HEK293 tox: cytotoxic compounds in HEK 293 cells; HEK 293 viability, ATP luminescence (CellTiter-Glo), 48-72 h; Potency, µM (series often up to 115 µM), inactives show at the top dose activity change, negative = cytotoxicity, most hits filed as inhibitors; hit rate 6.6% among 94,000; AID 1345083; further: nearly all actives have a fitted effect of over 60% in size
#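 qHTS cytotoxicity; HEK 293, 250 cells/well; compound pinned; 48 or 72 hr, 37 degree Celsius, 5% CO2, 95% humidity; CellTiter-Glo, 10 min RT; luminescence (ATP).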
# hNpr1 antagonist: antagonists of human natriuretic peptide receptor Npr1. P16066. HEK293 hNpr1 GloSensor cGMP, ANP-stimulated luminescence. Potency, µM (highest dose often 46.3 µM), for the others: at the top dose activity change, negative = inhibition, hits mostly inhibitors. hit rate 1.6% among 76,000; calls by dose curve; further: nearly all actives have a fitted effect of over 60% in size
#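 HEK293 cells stably expressing human Npr1 and cGMP GloSensor pGS-40F, loaded 2 h with 2% GloSensor reagent, given compound 30 min at room temperature. Luminescence read before and 20 min after 0.1 nM hNppA.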
# Starred values were filed as active, the others as inactive; i = inactive; ? = inconclusive; nt = no result given; ! = a repeat was not active; [ ] = another dose, or the depositor's remark. Hits are enriched below; roughly 11% of the tested compounds scored in any of these assays. Unless noted, the call rests on the fitted dose curve; in most records, active means well fitted curve in the direction sought with a large enough effect; inconclusive means small, poorly fitted or top-dose-only effect, or another doubt; inactive means no such curve, though single readings can be large; an effect the other way counts as inactive or inconclusive. On the % scale 0 is the no-effect control and ±100 the full control effect; potency means the concentration at half of the fitted maximal effect.
SMILES,Luciferase inh,3T3 cytotox,HEK293 tox,hNpr1 antagonist
COCc1ccc2c(c1)c(OC(C)(C)C(=O)NCc1ccncc1)nn2Cc1cccnc1,i,?,-10.1%,-1.5%
CNC(=O)c1cccc(-c2cnc(Nc3ccncc3)c3c2CCO3)c1,i,?,?,3.2%[70.6 µM]
Cc1ccc2oc([C@H]3CCN(Cc4ccc(C(=O)O)cc4)C3)nc2c1,70.8µM*,?,-6.7%[172 µM],2.2%[70.6 µM]
CC(=O)N1Cc2ccccc2OC2(CCN(C(=O)NC(C)C)CC2)C1,nt,-10.0%,-24.8%,nt
O=C(c1cccnc1)N1CCC2(CC1)N=C(c1ccc(Cl)cc1)NO2,i,-28.4%,-28.0%,-26.4%
CC(=O)N[C@@H]1CN(Cc2cccc(Br)c2)C[C@H]1CO,i,2.8%,i,2.3%
COc1ccccc1C(=O)N1CC(Oc2cccc(-c3nc(-c4ccccc4)no3)c2)C1,7.94µM*,31.6µM*,44.7µM*,-9.8%
N#Cc1ccc(C(=O)N2CCC3(CC2)CN(Cc2ccccc2)CC3CO)cc1 (stereo not drawn),i,-20.6%,?,-11.5%
CN1CCCC2(CCN(C(=O)c3cc(=O)[nH]c4ccc(F)cc34)C2)C1=O (stereo not drawn),i,-2.8%,-2.8%,0.9%
Cc1noc2c(NCCCn3ccnc3)cc(-c3cccc(C(F)(F)F)c3)nc12,i,?,?,0.4%[70.6 µM]
O=C(c1ccccc1)N1CCC(NCCN2CCCCC2CO)CC1 (stereo not drawn),i,i,-2.3%,-2.2%
CC(=O)N1CCN(C(=O)C2CCN(c3nccc(Nc4ccc(C)cc4)n3)CC2)CC1,nt,-20.7%,-14.9%,nt
Cc1cc(C)cc(-c2ccc(CN3CCCC(NC(=O)c4ccncc4)C3)cc2)c1 (stereo not drawn),nt,25.1µM*,28.2µM*,nt
CC(C(=O)NC1CC1)N1C(=O)COc2ccc(C(=O)COc3cccc(Cl)c3)cc21 (stereo not drawn),i,?,?,-15.8%
O=C(C1CN(c2ccccc2)C(=O)N1)N1CCN(Cc2ccccc2)CC1 (stereo not drawn),i,?,44.7µM*,-4.4%
CCCCNC(=O)C1CCN(C(=O)c2ncn3c2COC(c2ccc(F)cc2)C3)CC1 (stereo not drawn),39.8µM*,-2.3%,-15.4%,1.0%
O=C(NCc1nnc2ccc(-c3ccccc3)nn12)c1cc(F)ccc1Cl,i,?,39.8µM*,1.7%
CCn1ncc(CN2CCCC23CCN(c2ccc(C(F)(F)F)cn2)CC3)c1C,i,?,?,0.0%
Cc1ccc(-c2cnc([C@@H]3COCCN3Cc3ccncc3)[nH]2)cc1,i,2.0%[174 µM],-5.9%[172 µM],4.0%[70.6 µM]
O[C@@H]1CCC2CC1[C@@H](O)CN2Cc1ccc(-c2ccccc2)cc1 (stereo partly drawn),nt,?,79.4µM*,nt
CCOc1ccccc1C1NC(=O)N(CC(=O)Nc2cccc(C)c2)C2=C1C(=O)OC2 (stereo not drawn),i,-27.6%,?,?
CCN1c2cc(C(=O)Nc3ccc(N4CCOCC4)cc3)ccc2C(=O)N2CCCCC21 (stereo not drawn),i,20µM*,?,0.0%
Cc1noc(C)c1-c1cc2cc(CN(C)C)oc2c(NCC(C)C)n1,i,50.1µM*,70.8µM*,-13.2%[70.6 µM]
COc1ccc(CNC(=O)C[C@@H]2C[C@@H](C(C)C)[C@H](CNC(=O)c3ccc(C#N)cc3)C=C2C)cc1,i,?,?,-9.5%
Cc1noc(C)c1-c1cc2cc(CNC(C)C)oc2c(NC2CCN(C)CC2)n1,i,?,63.1µM*,-1.9%[70.6 µM]
SMILES,Luciferase inh,3T3 cytotox,HEK293 tox,hNpr1 antagonist
O=C(c1cccc(Cl)c1)N1CCC2(C1)C(=O)N(CCc1ccccc1)c1ccccc12 (stereo not drawn),i,39.8µM*!,28.2µM*,?
Cc1ccc(C(=O)N2CCCN(c3cc(-c4ccc(Cl)cc4)[nH]n3)CC2)cc1C,i,35.5µM*,?,-21.7%
COc1cccc(-c2ccc3ncn(-c4ccc(F)cc4F)c(=O)c3n2)c1,?,50.1µM*,?,6.1%[70.6 µM]
O=C(NCC(F)F)C1CCCCN1Cc1ccc(-c2cccs2)cc1 (stereo not drawn),nt,-25.1%,25.1µM*,nt
O=C(Cc1c[nH]c2ccccc12)N1CCCN(c2cc(-c3ccc(Cl)cc3)[nH]n2)CC1,i,35.5µM*,44.7µM*,?
CN(c1cc(=O)c2ccnc(-c3cncnc3)c2o1)C1CCOCC1,i,79.4µM*,i,1.2%[70.6 µM]
CCNC(=O)N1CCCC(c2noc(COc3ccccc3)n2)C1 (stereo not drawn),31.6µM*,-28.3%,-10.9%,-24.6%
COC[C@@H]1CN(C(=O)CCn2nc(C)cc2C)C[C@H]1c1ccncc1,i,1.8%,3.1%,2.0%
O=C(NCCn1ccn2nc(-c3ccc(F)cc3)cc2c1=O)c1ccsc1,i,-11.3%,?,-6.0%
COc1ccccc1CNC(=O)c1cc2n(n1)CC(c1ccc3c(c1)OCO3)OC2 (stereo not drawn),i,?,?,-1.0%
O=C(NCCN1CCCC1)c1nnn2cc(-c3ccccc3)[nH]c(=O)c12,i,-14.8%,-4.8%,0.8%
Fc1ccccc1-c1noc(-c2nc(Cc3ccccc3)no2)n1,20µM*,-0.5%,0.3%,4.5%
Cc1cc(C)cc(-c2ccc(CN3CCCC(NC(=O)c4cccnc4)C3)cc2)c1 (stereo not drawn),nt,20µM*,20µM*,nt
COc1ccc(-c2cc3nc4c(c(=O)n3[nH]2)CCN(C(=O)COc2ccccc2C)C4)cc1,14.1µM*,-19.4%,-23.7%,-10.4%
CC(C)(C)c1ccc(C(=O)Nc2nc3c(s2)C[C@@H]2[C@](C)(CO)[C@H](O)CC[C@@]2(C)[C@@H]3CC(=O)NC2CC2)cc1,44.7µM*,44.7µM*,44.7µM*,3.3%
COCCCNC(=O)C1(C)CN(Cc2ccccc2)Cc2ccc(NCC(C)C)nc21 (stereo not drawn),i,?,89.1µM*,5.2%[70.6 µM]
COc1ccc(CN2CCCC3(C2)C(=NC2CCCC2)NC(=O)N3c2cccnc2)cc1 (stereo not drawn),nt,22.4µM*,-10.4%,nt
COc1ccc(C(=O)N2CCC(n3cc(-c4nc(-c5ccccc5)no4)nn3)C2)cc1F (stereo not drawn),?,-25.8%,?,?
COc1ccc(CNC(=O)[C@@H]2C[C@@H](c3ccc(F)cc3)N(Cc3ccccc3)C2)cc1OC,i,-20.9%,?,-13.6%
COc1ccc(CN2CC(Oc3ccccc3C(=O)NC3CC3)C2)c(OC)c1,i,-27.4%,?,-1.6%
COc1ccc(S(=O)(=O)N2C[C@H](F)C[C@@H]2C(=O)N2CCOCC2)cc1Cl,i,i,-1.9%,-1.3%
O=C1NCCCCCCN(C(=O)c2ccoc2)[C@H]2C[C@H](c3nc(Cc4ccccc4)no3)C[C@@H]12,i,?,?,-0.5%
COC(=O)[C@@H]1Cc2c([nH]c3ccccc23)[C@H]2C[C@H](NCCNC(C)=O)C[C@@H](c3ccc(C(F)(F)F)cc3)N21,i,28.2µM*,20µM*,0.4%
COc1ccc(Cl)cc1C(=O)N1CCCN(c2cc(-c3ccc(Br)cc3)[nH]n2)CC1,i,31.6µM*,35.5µM*,?
O=C(OCc1ccccc1)N1CCOCC12CCN(Cc1ccc(F)cc1)CC2,i,?,70.8µM*,-12.0%[70.6 µM]
